# Results as given in PubChem BioAssay.
# Unmarked numbers belong to inactive results. The rule behind the calls is not given here.
# Target: Pantothenate synthetase (Mycobacterium tuberculosis (strain ATCC 25618 / H37Rv)) (UniProt P9WIL5)
# Assay: Coupled enzyme confirmation of inhibitors against recombinant Mtb PanC (AID 375);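 note: 0% = full reaction with vehicle and 100% = no enzyme background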
# Conditions: coupled enzyme assay; at 10 µM, hits give high values
# Chain of Pantothenate synthetase (Mycobacterium tuberculosis (strain ATCC 25618 / H37Rv)) (P9WIL5 whole entry, looked up): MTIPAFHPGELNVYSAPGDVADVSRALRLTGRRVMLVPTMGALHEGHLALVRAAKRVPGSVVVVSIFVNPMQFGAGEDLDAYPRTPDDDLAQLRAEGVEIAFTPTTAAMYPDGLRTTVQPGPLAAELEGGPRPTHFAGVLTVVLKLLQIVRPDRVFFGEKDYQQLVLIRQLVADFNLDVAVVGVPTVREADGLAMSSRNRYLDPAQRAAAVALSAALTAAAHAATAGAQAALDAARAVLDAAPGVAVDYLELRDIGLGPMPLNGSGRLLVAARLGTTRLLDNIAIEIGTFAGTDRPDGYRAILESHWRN
row,SMILES,inhibition
1,CC(C)CCn1c(SCC#N)nc2c(sc3ccccc32)c1=O,2%
2,COc1ccccc1CNS(=O)(=O)c1cccc(S(=O)(=O)N2CCOCC2)c1,0%
3,O=C(NCCC1=CCCCC1)C1CCN(S(=O)(=O)c2cccc3nsnc23)CC1,10%
4,Fc1cc(F)c(F)c(SCCc2ccncc2)c1F,0%
5,CN(c1ccccc1)S(=O)(=O)c1ccc(C(=O)OCC(=O)N2CCOCC2)cc1,7%
6,O=C(NC1CCCCC1)N(Cc1ccccc1)Cc1ccco1,1%
7,CCOC(=O)C1=C(C)N(C)C(=O)NC1c1ccccc1OC (stereo not given),0%
8,CC(=O)Nc1ccc(NC(=O)c2ccccc2F)cc1,0%
9,CN1CCN(C(=O)C2CCN(S(=O)(=O)c3ccc4c(c3)oc(=O)n4C)CC2)CC1,0%
10,O=c1c2ccccc2nc(SCc2nc(-c3ccccc3)no2)n1-c1ccc(F)cc1,0%
11,COC(=O)c1ccc(NC(=O)CN2CCN(c3ccc(Cl)cc3)CC2)cc1,1%
12,COCc1nnc(SCC(=O)NC(C)c2ccccc2)n1-c1ccccc1 (stereo not given),4%
13,Cc1cc(C)n2nc(S(=O)(=O)N(C)c3ccccc3)nc2n1,0%
14,O=S1(=O)C=C(Sc2nnc(-c3ccccc3)o2)c2ccccc21,3%
15,Cc1cccc(Cn2c(SCCN3CCCCC3)nc3c2c(=O)[nH]c(=O)n3C)c1,0%
16,O=C(COC(=O)c1cnccn1)Nc1ccc2c(c1)OCO2,7%
17,O=C(NCCN1CCCCC1)c1ccc(=O)oc1,7%
18,Cc1ccccc1C1CC(c2ccccc2)Nc2ncnn21 (stereo not given),12%
19,CC(=O)c1n[nH]nc1NC(=O)c1ccccc1,0%
20,C=CCSC1=C(C#N)C(c2ccccc2)CC(=O)N1 (stereo not given),0%

row,SMILES,inhibition
1,O=C(CCNC(=O)c1ccc(Br)o1)NC1CCCC1,0%
2,COC(=O)c1cc(O)c(OCc2ccccc2)c(O)c1,0%
3,O=C(OC1CCOC1=O)c1ccc2ccccc2n1 (stereo not given),4%
4,CCNCCNC(=O)c1c(O)c2ccccc2n(CC)c1=O,0%
5,CCN(CC)CCNC(=O)c1ccc(N2CCCCC2)c(NS(=O)(=O)c2ccc(C)cc2)c1,12%
6,NC(=O)CCS(=O)(=O)CCN1CCCCC1,0%
7,Cc1cccc(NC(=O)CS(=O)(=O)c2cn(C)c3ccccc23)c1,0%
8,COc1ccccc1C(=O)NCCc1nc2ccccc2n1C,1%
9,Cc1ccc(Cn2c(C(=O)NCCCN3CCOCC3)cc3sccc32)cc1,2%
10,COc1cccc2c(=O)cc(C)n(CC(=O)Nc3ccc(C)c(C)c3)c12,0%
11,CC1CC(C)CN(c2ncnc3c2cnn3-c2ccc(Cl)cc2)C1 (stereo not given),1%
12,CCCOc1ccc(/C(O)=C2/C(=O)C(=O)N(CCCOC)C2c2ccncc2)cc1 (stereo not given),4%
13,Clc1cc2c(c(Cn3cnc4ccccc43)c1)OCOC2,0%
14,Cn1ccnc1C(O)c1ccco1 (stereo not given),3%
15,Cc1cc(C)c2oc(=O)cc(CN3CCOCC3)c2c1,0%
16,CC(=O)c1ccc(NC2OC(C)C(O)C(O)C2O)cc1 (stereo not given),3%
17,Cc1c(C(=O)NCc2ccoc2)oc2ccc3c(c12)C(=O)CC(C)(C)O3,2%
18,Cc1nc2ccc(S(=O)(=O)NCC(=O)N3CCc4ccccc4C3)cc2s1,2%
19,Cc1cc(NCCN2CCOCC2)n2nc(C)c(-c3ccccc3)c2n1,0%
20,CCOC(=O)c1ccc(-c2c(C(=O)OCC)oc3cc(O)c(CC)cc3c2=O)o1,3%
